The sample as a whole holds a higher share of hits than the screen did.
Tgondii IFNg = T. gondii growth inhibition with IFN-gamma, primary screen, cell-based | Toxoplasma gondii growth in IFN-gamma-treated host cells; stronger effect = lower value | activity change, negative = inhibition, % (test concentration not listed) | 69,000 compounds, 3.8% hits; in the data active means activity change below about -70%, passing the limit was not always enough;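 further: host cells are HeLa cells infected with Toxoplasma gondii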
Of the large screens only hits and unclear results are named; the others gave an inactive call; ! = not confirmed by another sample.

CCOC[C@H]1CCC2C(CCN2C(=O)NCc2cccc(F)c2)O1 (some centres not stated)	none
Cc1cccc(NCc2c(C#N)c3ccccc3n2C)c1	none
CCc1cc(=O)oc2cc(OCC=C(C)C)ccc12	none
COc1nccc(-c2c(-c3ccc(F)cc3)ncn2C2CCC(O)CC2)n1 (configuration not stated)	Tgondii IFNg -79
CC(C)Cn1cncc1CNC1CCSCC1	none
CC(=O)N1CCC(C(=O)N2CCc3cc(-c4csc(C5CC5)n4)ccc32)CC1	none
O[C@@H]1C[C@H]2CN(Cc3cnc(NCc4ccccc4)nc3)C[C@H]2C[C@@H]1O	none
COc1ccc(Cl)cc1NC(=O)COc1nc(C)nc2ccccc12	none
COc1ccc(C(=O)NN2CC(=O)N(C(C)C)C2=O)c2ccccc12	none
Cc1nc(-c2ccc(F)cc2)sc1CCNS(=O)(=O)c1ccccc1Cl	none
CC(=O)Oc1cccc(C(=O)O)c1OC(C)=O	none
Cc1cc(N2CCCN(Cc3cc(-c4ccccc4)no3)CC2)ccn1	none
Cc1cc(C)c(S(=O)(=O)NCCCn2ccnc2)c(C)c1	none
Nc1nc2ccc(OC(F)(F)F)cc2s1	Tgondii IFNg -94!
CCc1ccc(S(=O)(=O)N2CCc3nc(CNC(=O)C4CCC4)n(C)c3C2)cc1	none
CC1(C)C2CC[C@]3(C)C(C(=O)C=C4[C@H]5C[C@@](C)(C(=O)O)CC[C@]5(C)CC[C@]43C)[C@@]2(C)CC[C@@H]1O (some centres not stated)	none
Cc1nc(C)c(CC(=O)N(C)C2Cc3ccccc3C2)c(=O)[nH]1	none
CC(NC(=O)c1cnc2ccccn2c1=O)c1ccncc1 (configuration not stated)	none
O=C(c1ccc(Cl)c(Cl)c1)c1nn2c(nc(=O)c3ccccc32)s1	none
CCCCN(C)CCCNC(=O)C1=C(C)C(=O)OC12CCN(S(=O)(=O)CC)CC2	none
CCc1cccc(NC(=O)c2nc(Nc3ccc(C)cc3)c3ccccc3n2)c1	none
CC(C)c1ccc(S(=O)(=O)N2CCCn3nnc(CN4CCCCC4)c3C2)cc1	none
Cc1cccc(-c2nc3cnccn3c2NCCC(=O)N2CCC3(CC2)OCCO3)c1	none
CCc1ccc2occ(CC(=O)NCc3cccnc3N(C)C)c2c1	none
Fc1cccc(CN2CCC3(CC2)CC(OCC2CC2)CO3)c1 (configuration not stated)	none
Cn1cc(-c2cnc(-c3ccccc3)nc2)cc1C(=O)NCCC#N	none
Cc1oc2ccccc2c1CC(=O)Nc1ccc(OC(F)(F)F)cc1	none
CC(C)C(=O)N1CC[C@H]2CN(CC(=O)N(C)C)S(=O)(=O)[C@@H]2CC1	none
CSc1ccc(CC2(CCC(=O)N3CCCC3c3nc4ccc(F)cc4[nH]3)CCC(=O)N2)cc1 (configuration not stated)	none
Cc1cc(C)c(NC(=O)c2nnn(Cc3nc(-c4ccccc4)oc3C)c2C)c(C)c1	Tgondii IFNg -77
O=C1COC2(CCN(Cc3ccncc3)CC2)CN1Cc1ccccn1	none
COc1ccc(C(c2ccccc2)N2CCN(C(=O)C(C)n3ccnc3)CC2)cc1 (configuration not stated)	none
COc1ccc(S(=O)(=O)Nc2ccc3c(c2)C(=O)N([C@@H](C)CO)C[C@H](C)[C@@H](CN(C)S(=O)(=O)c2ccc(Cl)cc2)OCCCC[C@H](C)O3)cc1	Tgondii IFNg -130
Cc1nc(C)c(-c2ccccc2CO)s1	none
CC(C)NC(=O)c1nc(-n2cnnc2)n[nH]1	none
Cc1cc(=O)n(CC(=O)NCCN2C(=O)CSC2=O)c2ccccc12	none
CCOC(=O)c1cc(NC(=O)c2ccc(F)c(Cl)c2)ccc1Oc1cncc(Cl)c1	Tgondii IFNg -89.6
CCCN1CCC(c2cc3c(ncn3C)c(-c3ccc(OC)cc3)n2)CC1	none
CC(C)(C)c1csc(NC(=O)COc2ccc3ccccc3c2)n1	none
Cc1ncc(-c2nnnn2-c2ccccc2)c(CN(C)C)n1	none
CCC(=O)Nc1cccc(OCC(=O)N(C)Cc2ncc(C)[nH]2)c1	none
CN(C)C(=O)c1cc2c(nc1NCC1CC1)CCN(Cc1cnn(C)c1)CC2	none
CCS(=O)(=O)N1CC[C@H]2[C@@H]1CCN2Cc1cnn(C)c1	none
COc1ccc(Nc2nc(-c3nnc(-c4ccc(C)cc4)o3)nc3ccccc23)c(OC)c1	none
Cc1ccc(-c2csc(NC(=O)c3ccccc3)n2)c(C)c1	none
Cc1cc(NCc2ccc3c(c2)OCO3)n2c(n1)nc1ccccc12	none
COc1cccc(CNc2nc(-c3nnc(-c4ccc(C)cc4)o3)nc3ccccc23)c1	none
C[C@@H]1CN([C@@H](C)CO)C(=O)c2cc(NC(=O)Nc3ccc(C(F)(F)F)cc3)ccc2O[C@@H](C)CCCCO[C@@H]1CN(C)S(=O)(=O)c1ccc(Cl)cc1	none
CC(C)Nc1ncnc2c1CCN(C(=O)[C@H]1CCCO1)CC2	none
COc1ccc(NC(=O)CSc2nc3ccc(C)cc3cc2C#N)cc1	none
O=C(NC(=S)Nc1ccc(S(=O)(=O)N2CCOCC2)cc1)c1cccs1	none
COc1ccc(F)c(-c2cnc(-n3cnnc3)cc2C)c1	Tgondii IFNg -81
Cc1ccc(S(=O)(=O)NCCc2csc(-c3ccc(F)cc3)n2)s1	Tgondii IFNg -101.9
FC(F)(F)c1sc(-c2nnc(-c3ccc(Cl)cc3Cl)o2)cc1-c1ccccc1	none
CC(C)CCn1nc(C(=O)N2CCOCC2)c2c1CCN(C(=O)CSc1ccccc1)C2	none
CCOc1c2ccccc2nc2ccccc12	Tgondii IFNg -123
Nc1nncn1C(=O)c1ccc2c(c1)OCO2	none
O=C(CN1CCC(Cc2ccccc2)CC1)Nc1cccc(-c2ncn[nH]2)c1	none
Cc1nn(Cc2nc(-c3ccc(NC(=O)c4cc(F)ccc4F)cc3)oc2C)c(C)c1C	none
CN(C)C(=O)CN1CCC2(CC1)CN(C(=O)C1CC1)Cc1ccccc12	none
Clc1ccc(-c2nnn(CC3CCNC3)n2)cc1 (configuration not stated)	none
CCN(CC)CCOC(=O)C(c1ccccc1)C1CCCCC1 (configuration not stated)	Tgondii IFNg -77!
O=C(Oc1ccc(Oc2ccccc2)cc1)N1CCC(OC(=O)n2ccnc2)CC1	Tgondii IFNg -97
CN(C)CC(=O)N1CCCC2(CC(N(C)Cc3ccccn3)CO2)C1 (configuration not stated)	none
Cc1nc(-c2ccccn2)nc(SCc2ccccc2)c1Cl	Tgondii IFNg -89
FC(F)(F)c1ccc(-c2nnc3ccc(N4CCCCC4)nn23)cc1	Tgondii IFNg -109
C[N+](C)(C)CCOP(=O)(O)OC[C@H](O)CO	none
CCOc1ncccc1-c1nc(C)cc(NC)n1	none
Cc1ccc(-c2cc(-c3ccccc3)nc(-n3nc(C)cc3C)n2)cc1	Tgondii IFNg -104
Cc1ccc2c(c1)NC1(CCN(S(=O)(=O)c3ccc(Br)cc3)CC1)c1cccn1-2	none
FC(F)(F)c1cc(Sc2cc(C(F)(F)F)nc3ccccc23)c2ccccc2n1	none
CCc1nc2ccccc2n1C(C)C(=O)Nc1ccc(C)c(S(=O)(=O)N(C)C)c1 (configuration not stated)	none
C=CCn1cc(CNC23CC4CC(C2)CC(n2nnc(C)n2)(C4)C3)c(C)n1	none
N#CCN1Cc2ccccc2C2(CCN(C(=O)c3ccno3)CC2)C1	none
Fc1cccnc1OCC12CCCOC1CCN(c1ncccn1)C2 (configuration not stated)	none
CC(C)(C)CN1CC2(CCN(C(=O)Cc3ccc(Cl)cc3)C2)C1	none
OC(CSc1nc2ccccc2s1)Cn1c2ccccc2c2ccccc21 (configuration not stated)	Tgondii IFNg -75
CCc1ccc(Nc2nc(C(=O)NCCOC)nc3ccccc23)cc1	none
CCNS(=O)(=O)c1ccc(-c2oc3cc(S(=O)(=O)NCC)ccc3c2Cl)cc1	Tgondii IFNg -78
Cc1cccc(-c2nc(CN(c3ccccc3)S(=O)(=O)c3cccs3)c(C)o2)c1	none

Source: PubChem (Broad Institute)
